Laboratory results: PubChem BioAssay
Values without a mark were called inactive. Calls of active or inactive are those of the source.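 Rule for the calls: active = Her2 level under about 52% in both replicate screens, with viability over 70% of control (limit read from the data); inconclusive = Her2 under the limit in one screen only, or viability under 70%; inactive = Her2 level above the set limit.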

Target: Receptor tyrosine-protein kinase erbB-2 (Homo sapiens) (UniProt P04626)
Test: Her2 expression decrease, cell viability multiplex – SKBR3 breast tumor cells, AlphaScreen, ATP viability, primary screen (AID 461);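 note: lower value means less Her2 protein in the cells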
Conditions: 18-24 h, at 10 µM, stronger effect = lower value

Sequence of Receptor tyrosine-protein kinase erbB-2 (Homo sapiens) (P04626 whole entry, looked up): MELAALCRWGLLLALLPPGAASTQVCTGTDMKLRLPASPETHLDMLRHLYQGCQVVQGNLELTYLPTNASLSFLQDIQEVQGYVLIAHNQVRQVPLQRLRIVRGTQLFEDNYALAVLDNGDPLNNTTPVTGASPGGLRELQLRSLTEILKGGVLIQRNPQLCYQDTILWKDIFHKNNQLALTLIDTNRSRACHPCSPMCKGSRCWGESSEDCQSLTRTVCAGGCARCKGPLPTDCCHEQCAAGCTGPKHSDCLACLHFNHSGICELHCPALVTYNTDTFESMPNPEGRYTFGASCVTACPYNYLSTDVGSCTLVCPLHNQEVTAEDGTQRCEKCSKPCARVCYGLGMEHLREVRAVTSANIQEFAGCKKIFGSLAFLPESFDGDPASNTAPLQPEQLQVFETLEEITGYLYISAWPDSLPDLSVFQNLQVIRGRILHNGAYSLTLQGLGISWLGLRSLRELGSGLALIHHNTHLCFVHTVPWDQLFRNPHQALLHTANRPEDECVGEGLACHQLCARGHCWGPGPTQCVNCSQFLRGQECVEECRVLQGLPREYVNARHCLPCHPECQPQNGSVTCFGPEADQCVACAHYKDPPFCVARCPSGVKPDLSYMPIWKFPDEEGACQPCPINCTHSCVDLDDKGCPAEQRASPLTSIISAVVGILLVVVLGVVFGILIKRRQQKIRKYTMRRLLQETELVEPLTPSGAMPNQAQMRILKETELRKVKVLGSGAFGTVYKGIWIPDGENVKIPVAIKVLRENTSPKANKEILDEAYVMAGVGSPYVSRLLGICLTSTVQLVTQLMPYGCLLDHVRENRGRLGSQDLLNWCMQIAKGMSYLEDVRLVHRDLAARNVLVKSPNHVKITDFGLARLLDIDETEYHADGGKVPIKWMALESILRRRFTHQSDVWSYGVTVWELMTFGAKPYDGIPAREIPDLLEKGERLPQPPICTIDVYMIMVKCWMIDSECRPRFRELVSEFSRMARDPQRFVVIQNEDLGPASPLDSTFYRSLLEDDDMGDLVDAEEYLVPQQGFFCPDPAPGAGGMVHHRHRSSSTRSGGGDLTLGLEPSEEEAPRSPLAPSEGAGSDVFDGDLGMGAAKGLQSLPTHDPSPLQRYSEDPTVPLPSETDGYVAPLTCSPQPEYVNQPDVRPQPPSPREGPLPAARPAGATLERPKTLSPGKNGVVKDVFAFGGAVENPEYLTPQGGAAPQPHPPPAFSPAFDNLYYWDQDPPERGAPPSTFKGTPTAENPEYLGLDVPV

| Structure (SMILES) | Her2 level |
| --- | --- |
| O=S(=O)(Nc1ccc(Cc2ccncc2)cc1)N1CCCC1 | 94% |
| CCn1c(=O)cc(OCC(=O)NCCCN2CC(C)CC(C)C2)c2ccccc21 (stereo not given) | 81% |
| Nn1c(SCC(=O)Nc2ccc3c(c2)OCO3)nnc1C1CC1 | 78.5% |
| CCOP(=O)(c1ccc(N(C)C)cc1)C(O)c1ccccc1OC (stereo not given) | 98.5% |
| COc1ccc(C(=O)N2CCSC2=S)cc1OC | 96% |
| O=c1c2nnn(Cc3ccccc3)c2ncn1-c1ccccc1 | 90.5% |
| CCOc1ccc(NC(=O)CN(C)S(=O)(=O)c2cccs2)cc1 | 100% |
| O=c1[nH]c(SCc2cc(=O)n3ccccc3n2)nc2c1CCC2 | 83.5% |
| Cc1ccc(O)c(NC(=O)COc2cc(C)ccc2C)c1 | 89.5% |
| N#Cc1cc2sc3nnc(-c4ccncc4)n3c2cc1C#N | 35.5% (active) |
| CCOc1cc(C2c3c(n[nH]c3C)C(=O)N2c2ccc(Br)cc2)ccc1O (stereo not given) | 71.5% |
| Cc1cc(NC(=O)CSc2ccc(Cl)cc2)no1 | 114% |
| CC(C)[C@H](NC(=O)NC1CCCC1)C(=O)O | 97.5% |
| CCOC(=O)c1[nH]c2ccc(OC)cc2c1NC(=O)CCN1CCC(C)CC1 | 94.5% |
| CCc1nc(C)c(-c2ccccc2)c(=O)[nH]1 | 120% |
| CN(C)c1ccc(NC(=O)CSCc2nc3c(nnn3Cc3ccc(F)cc3)c(=O)[nH]2)cc1 | 83.5% |
| COc1ccc(C2CC(=O)c3cnc(NC(=O)c4ccccc4OC)nc3C2)c(OC)c1 (stereo not given) | 49% (active) |
| Cc1cnc(NC(=O)CSc2nc3ccccc3c(=O)[nH]2)s1 | 93.5% |
| CCCOc1ccc(OCCSc2ncccn2)cc1 | 91% |
| Cc1nnc(C)c2c(C)n(-c3ccc(Br)cc3)c(C)c12 | 110% |

| Structure (SMILES) | Her2 level |
| --- | --- |
| COC(=O)c1cc(O)c(OCc2ccccc2)c(O)c1 | 98% |
| O=C(c1ccc(Br)o1)N(c1ccc(Br)cc1)C1C=CS(=O)(=O)C1 (stereo not given) | 156% |
| Cc1nn(-c2ccccc2)c(C)c1C(=O)OCC(=O)c1c(N)n(CC(C)C)c(=O)n(C)c1=O | 74% |
| CC(=O)N1CCc2cc(S(=O)(=O)NC(C(=O)NCc3ccccc3)C(C)C)ccc21 (stereo not given) | 95.5% |
| N#CC1=C(N)Oc2n[nH]c(-c3cccs3)c2C1c1cccs1 (stereo not given) | 79.5% |
| Cc1cc(C(=O)CN2C(=O)c3ccccc3C2=O)c(C)n1Cc1cccs1 | 99% |
| CCc1nnc(NC(=O)C2CCCN2S(=O)(=O)c2ccc(C)cc2)s1 (stereo not given) | 89.5% |
| COC(=O)C1=C(C)C(c2cccs2)NC(=O)N1C (stereo not given) | 86.5% |
| CCOC(=O)CSc1nnc([C@H](C)NC(=O)OC(C)(C)C)o1 | 97% |
| O=C1CC(N2CCN(c3ccc(Cl)c(Cl)c3)CC2)C(=O)N1 (stereo not given) | 103% |
| CCC(C)(C)n1nnnc1C(c1ccncc1)N1CCN(c2cccc(OC)c2)CC1 (stereo not given) | 82.5% |
| COc1cccc(C(=O)OCn2nnc3ccccc3c2=O)c1 | 92.5% |
| O=C(O)CCc1ccc(-c2ccc(F)cc2)n1CC(=O)O | 87% |
| COC(=O)c1ccccc1S(=O)(=O)N(CCCO)Cc1cc2c(C)ccc(C)c2[nH]c1=O | 106% |
| COC(=O)c1ccc(-c2ccc(CNCC(O)c3ccccc3)o2)cc1 (stereo not given) | 101% |
| COC(=O)Nc1ccc(S(=O)(=O)N2CCN(c3ccc(F)cc3)CC2)cc1 | 106% |
| O=C(Nc1ccc(O)cc1)C1CCCN1S(=O)(=O)c1ccc(F)cc1 (stereo not given) | 92% |
| CCc1ccc(C=NC23CN4CN(CN(C4)C2)C3)s1 | 114% |
| Cc1nnc(SCC(=O)N2c3ccccc3CC2C)s1 (stereo not given) | 106% |
| COc1ccccc1S(=O)(=O)n1cc(Cc2ccccc2)c(N)n1 | 86% |
